Records with an inconclusive call do not appear. A call without a number means that no potency is given here. Calls of active or inactive are those of the source. Calls come from the whole dose curve; as a rule, active = well fitted inhibition curve with a large enough effect; inconclusive = small, poorly fitted or top-dose-only effect; inactive = flat fitted curve, though single readings scatter.
Target: Calcium and integrin-binding protein 1 (Homo sapiens) (UniProt Q99828)
Assay: Primary qHTS for Identification of Calcium Integrin Binding Protein 1 (CIB1) Competitor (AID 1508620); note: top concentration of the series differs between compounds
Settings: CIB1-GST / FITC-alphaIIb peptide fluorescence polarization; series mostly up to 114 µM
In short: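 Fluorescence polarization competition: GST-tagged CIB1 (1 uM final) preincubated with compound 15 min at room temperature, then FITC-labelled alphaIIb peptide (100 nM final) added. After 15 min at room temperature, polarization read at Ex 480/Em 540.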

Calcium and integrin-binding protein 1 (Homo sapiens), sequence (Q99828 whole entry, looked up): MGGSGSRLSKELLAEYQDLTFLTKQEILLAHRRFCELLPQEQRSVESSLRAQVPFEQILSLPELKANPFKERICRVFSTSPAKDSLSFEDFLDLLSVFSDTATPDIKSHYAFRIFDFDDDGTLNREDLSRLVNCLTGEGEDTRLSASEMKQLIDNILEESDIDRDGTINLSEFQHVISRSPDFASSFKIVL

SMILES | Potency
CC(C)c1ccccc1-c1nc(NCc2ccc(-c3cccnc3)cc2)c2ccccc2n1 | inactive
O=S(=O)(Nc1ccc2ccccc2c1)c1ccc(NCc2cccc(Cl)c2O)cc1 | inactive
N#Cc1c(-c2ccc(C(=O)c3ccc(O)cc3)cc2)no[n+]1[O-] | inactive
CN(C)CCCNc1ncnc2ccc(-c3ccc4c(c3)OCO4)cc12 | inactive
Cc1cc(-c2ccccc2)nc2c(C(=O)Nc3ccc4c(c3)CCC4)cnn12 | inactive
CC(=O)c1ccc(-c2ccc3ncnc(NCc4ccc(C)o4)c3c2)o1 | inactive
CC(C)Cc1ccc(-c2ccc(=O)n(CC(=O)NCCc3ccccc3)n2)cc1 | inactive
Cc1cccc(-n2cnc3cc(C(=O)NC4CCCCC4)ccc32)c1 | inactive
COc1cccc(S(=O)(=O)NC2CCN(C#N)C2)c1 (centres undefined) | inactive
Cc1c(-c2ccccc2)no[n+]1[O-] | inactive
Cc1cn([C@H]2C[C@H](N[S+](=O)([O-])Cc3ccc(Cl)cc3)[C@@H](CO)O2)c(=O)[nH]c1=O | inactive
Oc1ccc(CNc2cc(C(F)(F)F)ccn2)c2cccnc12 | inactive
O=C(c1ccccc1O)N(Cc1cccs1)Cc1cccs1 | inactive
Cc1cc2c(s1)c1cnn(Cc3cc(F)cc(F)c3)c(=O)c1n2C | inactive
NC(=O)C1CCN(c2nc(-c3ccc(C(F)(F)F)cc3)cs2)CC1 | inactive
c1csc(CNc2ncnc3ccc(-c4ccc5c(c4)OCO5)cc23)n1 | inactive
CC(=O)Nc1cccc(S(=O)(=O)N2CCN(S(=O)(=O)c3ccc4c(c3)OCCO4)CC2)c1 | inactive
Cc1ccc(-c2nn3c(C)nnc3s2)cc1NCc1ccc(-c2cccc(Cl)c2)o1 | inactive
O=c1c2[nH]c3ccsc3c2cnn1Cc1ccccc1F | inactive
Cc1ccc(NC(=O)c2ccc3c(c2)CCC(=O)N3)cc1C | inactive

SMILES | Potency
Cc1cccc(Cn2ncc3c4sc(C)cc4n(C)c3c2=O)c1 | inactive
O=C(COC(=O)CNC(=O)C1CCCCC1)Nc1cc(C(F)(F)F)ccc1Cl | inactive
N#Cc1nc(Nc2ccccc2)nc(NC2CCCC2)n1 | inactive
c1c[nH]c(CNc2ncnc3ccc(-c4ccoc4)cc23)n1 | inactive
Cc1ccc(OCCn2c(CCNC(=O)c3ccc(C)cc3)nc3ccccc32)cc1 | inactive
Cc1cc(C)nc(NC(=S)N2CCN(c3cnc4nccn4c3)CC2)c1 | inactive
O=C(NC1CCCc2c1cnn2CCO)c1ccccn1 (centres undefined) | inactive
CCCC1CCN(C(=O)CC(c2ccc3c(c2)OCO3)c2c(O)cc(OC)cc2OC)C1 (centres undefined) | inactive
O=C(c1ccc2c(c1)ncn2-c1ccccc1)N1CCCCC1 | inactive
COc1ccc(CNc2ccc(S(=O)(=O)Nc3nccs3)cc2)c(O)c1 | inactive
Cc1cccc(Nc2nc(C#N)nc(NC3CCCC3)n2)c1 | inactive
CC(C)c1ccccc1-c1nc(NCc2ccc(-c3cccnc3)cc2)c2[nH]cnc2n1 | inactive
O=C1CCCC2=C1C1(CCCC1)N=C(Nc1nc3ccccc3n1Cc1ccccc1)N2 | inactive
CC(Nc1ncnc2ccc(-c3ccc4c(c3)OCO4)cc12)c1ccco1 (centres undefined) | inactive
Cc1cc(C)nc(NC(=S)N2CCN(c3ccc4ncccc4c3[N+](=O)[O-])CC2)c1 | inactive
Cc1c(P(=S)(c2ccccc2)c2ccccc2)c2ccccc2n1CCCc1ccccc1 | inactive
O=[N+]([O-])c1ccccc1NCc1ccc(O)c2ncccc12 | inactive
Cc1ccc(-c2nccc(=O)n2CC(=O)N(C)C(C)c2ccco2)cc1 (centres undefined) | inactive
c1nc(NC[C@@H]2CCCO2)c2cc(-c3ccc4c(c3)OCO4)ccc2n1 | inactive

— PubChem BioAssay (NCATS)
